Screens as filed in PubChem BioAssay.
Shown are actives, neighbours in structure and some others; about 2% of the full set was active somewhere.
PAX8 inh HTS = PAX8 transcriptional activity inhibition | actives 1.2% (n = 360,000) | RMG-I TPO-luciferase reporter, SteadyGlo, 24 h | inhibition, % at 12.6 µM;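 active = mean replicate inhibition at least 60% with every replicate also reaching 60%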;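 also: luciferase light reporting Pax8 driven TPO promoter activity; plate controls were median of neutral control wells for no effect and mitoxantrone controls for full effect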
Shn3 inh set2 = Schnurri-3 reporter inhibition in Clone20 osteoblasts; Clone20 osteoblast Shn3 3'UTR firefly luciferase, 24 h; inhibition, % at 12.5 µM; actives 0.52% (n = 360,000); AID 588674;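 active = mean inhibition of at least 75% with every replicate also reaching 75%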;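 also: 0% = median of neutral control wells and 100% = pilot-screen positive control compound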
CF NFkB inh = cystic fibrosis NF-kB activation inhibition; inhibition, % at 5 µM; KKLEB NF-kB-GFP reporter, PAF-induced, GFP fluorescence overnight; actives 0.86% (n = 360,000);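 active = at least 50% inhibition at 5 µM, scaled per plate between neutral and stimulator controls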;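 also: PAF is a Pseudomonas aeruginosa culture filtrate used as stimulus; plate controls were PAF-stimulated DMSO wells for no effect and unstimulated DMSO wells for full effect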
KKLEB tox = reduces viability of KKLEB cystic fibrosis airway cells. actives 0.36% (n = 360,000). KKLEB CF airway cells viability, ATPlite luminescence, overnight; hits give low values; cells stimulated with P. aeruginosa culture filtrate. activity change (cytotoxicity), % at 5 µM. AID 602141;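 active = corrected activity change at or below -50% at 5 µM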
LGR2 inh = Drosophila LGR2 receptor signaling inhibition | actives 0.35% (n = 380,000) | HEK293 LGR2, CRE-luciferase, bursicon-stimulated, 4 h | inhibition, % at 9.99 µM;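 active = drop in luminescence signal, shown as inhibition above about 50% in the replicate tests, limit read from the data, passing the limit was not always enough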;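 also: agonist challenge used bursicon conditioned medium at about half maximal strength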
EWS-Fli block = blocks EWS/Fli oncoprotein-driven transcription; A673 NR0B1-luciferase reporter, viability-normalised; inhibition, % at 12.6 µM; actives 0.67% (n = 350,000);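 active = mean inhibition of at least 50% after viability correction, with every replicate also passing that limit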;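 also: firefly luciferase signal divided by Alamar Blue viability fluorescence both relative to DMSO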
Numbers without * were called inactive.

For N#CC(c1cccc(Cl)c1)c1ccc2c(C(F)(F)F)cc(C(F)(F)F)nc2n1 (centres undefined) the results were Shn3 inh set2 87.6*, CF NFkB inh 52.7* and KKLEB tox -60.2*.
For COc1ccc(-c2cn(CC[C@H]3CC[C@H](NC(=O)Cc4ccccn4)[C@@H](CO)O3)nn2)cc1 the results were PAX8 inh HTS 85.7*, LGR2 inh 6.1 and EWS-Fli block -8.2.
CCN1CCN(C(=O)c2ccc(-c3nc4ccccc4s3)s2)CC1 was read as PAX8 inh HTS -137.7, Shn3 inh set2 -108.9, CF NFkB inh 7.8, KKLEB tox -13.5, LGR2 inh -30.9 and EWS-Fli block -47.3.
C[C@@H]1CN([C@@H](C)CO)C(=O)c2cccc(NC(=O)c3ccncc3)c2O[C@@H]1CN(C)S(=O)(=O)c1cccs1 was read as PAX8 inh HTS 98.3*, LGR2 inh -18.0 and EWS-Fli block 3.5.
For CCOc1ccc(-c2ccc(SC)nn2)cc1 the results were PAX8 inh HTS 75.0*, Shn3 inh set2 67.9, CF NFkB inh -12.9, KKLEB tox -59.6*, LGR2 inh 99.1* and EWS-Fli block 79.0*.
For Cc1c(CCOC(=O)C23CC4CC(CC(C)(C4)C2)C3)sc[n+]1CC(=O)c1ccccc1 the results were PAX8 inh HTS 26.7, Shn3 inh set2 13.8, CF NFkB inh 4.4, KKLEB tox -14.2, LGR2 inh 34.8 and EWS-Fli block 8.2.
`CN(C)C(=O)c1cccc(-c2ccccc2[C@@H]2[C@@H](C#N)N(C(=O)C3CC3)[C@H]2CO)c1` gave PAX8 inh HTS 112.5*, LGR2 inh 10.4 and EWS-Fli block 2.3.
For O=C(N/N=C/c1ccccc1)c1ccco1 the results were PAX8 inh HTS -45.0, Shn3 inh set2 -49.0, CF NFkB inh 6.3, KKLEB tox -6.3, LGR2 inh -33.9 and EWS-Fli block -49.7.
CNc1ccc(Br)cc(C(=O)/C=C/c2ccc(Cl)cc2Cl)c1=O was read as PAX8 inh HTS 66.5*, Shn3 inh set2 -6.0, CF NFkB inh 10.5, KKLEB tox -3.3, LGR2 inh 14.0 and EWS-Fli block 25.3.
For O=C(CCN1CCCCC1)N[C@@H]1CC[C@H](CCNS(=O)(=O)c2ccc(F)cc2)O[C@@H]1CO the results were PAX8 inh HTS -18.9, LGR2 inh 11.0 and EWS-Fli block 0.5.
COc1ccc(-c2csc(NC(=O)c3ccccc3NS(=O)(=O)c3ccc(C)cc3)n2)cc1 was read as PAX8 inh HTS 0.5, Shn3 inh set2 42.3, CF NFkB inh 56.8*, KKLEB tox -51.7*, LGR2 inh 32.5 and EWS-Fli block 15.0.
For C[C@H](CO)N1C[C@H](C)[C@H](CN(C)C(=O)Nc2cccc3ccccc23)OCCCC[C@H](C)Oc2ccc(NC(=O)c3ccccc3)cc2C1=O the results were PAX8 inh HTS 26.0, LGR2 inh inconclusive and EWS-Fli block 0.9.
Screening CCC(=O)NC(c1ccc(C)cc1)c1cc([N+](=O)[O-])c2cccnc2c1O (centres undefined) returned PAX8 inh HTS 12.3, Shn3 inh set2 7.9, CF NFkB inh 2.3, KKLEB tox -3.7 and LGR2 inh 21.8.
`CCCC#Cc1ccc([C@@H]2[C@@H](C#N)N(C(=O)C3CCCC3)[C@H]2CO)cc1` gave PAX8 inh HTS 0.6, LGR2 inh 9.0 and EWS-Fli block -2.7.
`CSCCC(NC(=O)CCC(=O)OCC(=O)[C@@]1(O)CCC2[C@@H]3CCC4=CC(=O)C=C[C@]4(C)C3[C@@H](O)C[C@@]21C)C(=O)O` (some centres undefined) gave PAX8 inh HTS 1.1, Shn3 inh set2 -4.9, CF NFkB inh 72.2*, KKLEB tox 38.0, LGR2 inh 6.1 and EWS-Fli block -3.7.
Screening C/C=C/c1ccc2c(c1)[C@@H]1[C@@H](CCN1C(=O)Cc1cccnc1)[C@H](CO)N2C returned PAX8 inh HTS 0.5, LGR2 inh 5.3 and EWS-Fli block -18.7.
`N#C[C@@H]1[C@H](c2ccc(C#Cc3ccccc3F)cc2)[C@@H](CO)N1C(=O)C1CCCC1` gave LGR2 inh 66.1* and EWS-Fli block 2.3.
Screening CC(=O)Oc1ccc(C(=O)O)cc1OC(C)=O returned Shn3 inh set2 -3.8, CF NFkB inh 21.2, KKLEB tox -7.2, LGR2 inh 13.4 and EWS-Fli block -7.7.
